In PubChem BioAssay (Tox21):
Several values for one entry are separate records, joined by “and”; a condition that tells them apart may be missing. Equal values may be shown once. Inconclusive results are not listed. Entries that show only a call come without a potency. More than one record can exist for a structure, and the calls need not agree. Activity calls are given as the source filed them. Unless noted, the call rests on the fitted dose curve; in most records, active means well fitted curve in the direction sought with a large enough effect in the repeat runs; inconclusive means weak or mixed curves; inactive means no such curve, though single readings can be large; an effect the other way counts as inactive or inconclusive.

Tests used:
[1] = qHTS assay to identify small molecule agonists of the TGF-beta/Smad signaling pathway - cell viability counter screen (AID 1346829); further: top concentration of the series differs between compounds; nearly all actives have a fitted effect of over 45% in size
Summary of the method: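 CellTiter-Glo luminescence readout; SBE-bla HEK 293T cells, overnight plating, compound 5 hr at 37 C/5% CO2, then bla substrate 2 hr RT, then CellTiter-Glo 30 min RT.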

[2] = qHTS assay to identify small molecule agonists of the TGF-beta/Smad signaling pathway (AID 1346859; active means well fitted activation curve with a large enough effect in the signal ratio in the repeat runs, not every such curve was filed as active; the % refers to the signal ratio; further: series mostly up to about 77 µM)
Summary of the method: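 SBE-bla HEK 293T, 4,000 cells/well, plated o/n; cpd in DMSO, 5 hr, 37 C/5% CO2; B/G FRET substrate 2 hr RT; ex 405, em 460/530 nm.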

[3] = biological target: Thyrotropin-releasing hormone receptor (Homo sapiens) (UniProt P34981); test: qHTS assay to identify small molecule antagonists of the thyrotropin-releasing hormone receptor (TRHR) signaling pathway (AID 1346877; active means well fitted inhibition curve with a large enough effect in the repeat runs, not every such curve was filed as active; further: series mostly up to about 51 µM)
Summary of the method: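 In this cell-based calcium flux format, HEK293 cells expressing TRHR received test compound for 5 min before the agonist TRH (1 nM final). Dye loading lasted 2 h at 37 °C.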

[4] = biological target: Thyrotropin-releasing hormone receptor (Homo sapiens) (UniProt P34981); test: qHTS assay to identify small molecule agonists of the thyrotropin-releasing hormone receptor (TRHR) signaling pathway (AID 1346891; calls by dose curve; further: series mostly up to about 58 µM)
Summary of the method: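 Intracellular calcium rise, read as fluorescence every second for 3 min, served as the agonist signal in dye-loaded HEK293 cells expressing TRHR; each compound ran at 15 concentrations in triplicate.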

[5] = Human pregnane X receptor (PXR) small molecule agonists, qHTS cell viability counter screen (AID 1346977); further: nearly all actives have a fitted effect of over 50% in size; further: potency means the concentration at half of the fitted maximal effect
Summary of the method: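 PXR-Luc HepG2, 2,000 cells/well, 5% charcoal-stripped FBS; 5hr settle; cpd 24hr, 37C/5% CO2; CellTiter-Fluor at 23hr, read 1hr later (fluorescence).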

[6] = Caspase-3/7 induction in HepG2 cells by small molecules, qHTS assay (AID 1346978); further: nearly all actives have a fitted effect of over 15% in size; further: potency means the concentration at half of the fitted maximal effect
Summary of the method: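 Wild-type HepG2 cells, 2,000/well, settled 5 hr at 37 C and 5% CO2, then compound-treated for 17 hr; caspase-3/7 activity read by luminescent Caspase-Glo 3/7 after 30 min at room temperature.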

[7] = Caspase-3/7 induction in CHO-K1 cells by small molecules, qHTS cell viability counter screen (AID 1346979); further: nearly all actives have a fitted effect of over 35% in size; further: potency means the concentration at half of the fitted maximal effect
Summary of the method: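 Cells (CHO-K1, wild type) are plated at 1,500 per well and incubated 5hr. Test compounds in DMSO are then pinned in, followed by 16hr at 37C and 5% CO2. Viability is read by CellTiter-Fluor fluorescence after 1hr.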

[8] = Caspase-3/7 induction in CHO-K1 cells by small molecules, qHTS assay (AID 1346980); further: nearly all actives have a fitted effect of over 15% in size
Summary of the method: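 Wild-type CHO-K1 cells exposed to compounds for 17hr at 37 C, 5% CO2. Caspase-3/7 activity then measured by Caspase-Glo 3/7 luminescence after 30min at room temperature.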

[9] = Caspase-3/7 induction in HepG2 cells by small molecules, qHTS cell viability counter screen (AID 1346981); further: nearly all actives have a fitted effect of over 30% in size; further: potency means the concentration at half of the fitted maximal effect
Summary of the method: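 Counter screen for cytotoxicity: HepG2 exposed 16 hr to compounds, then CellTiter-Fluor viability signal (fluorescence, 1 hr reagent incubation).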

[10] = biological target: Nuclear receptor subfamily 1 group I member 2 (Homo sapiens) (UniProt O75469); test: Human pregnane X receptor (PXR) small molecule agonists, qHTS assay (AID 1346982); further: nearly all actives have a fitted effect of over 35% in size; further: potency means the concentration at half of the fitted maximal effect
Summary of the method: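 Luminescence (ONE-Glo, 30 min RT) after 24 hr compound exposure of PXR-Luc HepG2 cells; cells rested 5 hr post-plating in 5% charcoal-stripped FBS medium.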

Sequence of Nuclear receptor subfamily 1 group I member 2 (Homo sapiens) (O75469 whole entry, looked up): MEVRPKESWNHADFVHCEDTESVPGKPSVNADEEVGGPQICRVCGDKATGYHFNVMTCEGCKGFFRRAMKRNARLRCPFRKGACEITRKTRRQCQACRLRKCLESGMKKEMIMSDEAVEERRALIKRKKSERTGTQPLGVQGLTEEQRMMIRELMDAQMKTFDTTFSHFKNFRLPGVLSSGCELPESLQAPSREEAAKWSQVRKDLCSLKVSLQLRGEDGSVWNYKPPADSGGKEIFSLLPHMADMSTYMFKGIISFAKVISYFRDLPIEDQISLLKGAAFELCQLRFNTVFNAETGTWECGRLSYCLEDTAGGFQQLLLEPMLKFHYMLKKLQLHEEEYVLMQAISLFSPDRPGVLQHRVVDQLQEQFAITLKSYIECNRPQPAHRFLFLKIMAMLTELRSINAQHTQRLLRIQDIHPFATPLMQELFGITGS
Sequence of Thyrotropin-releasing hormone receptor (Homo sapiens) (P34981 whole entry, looked up): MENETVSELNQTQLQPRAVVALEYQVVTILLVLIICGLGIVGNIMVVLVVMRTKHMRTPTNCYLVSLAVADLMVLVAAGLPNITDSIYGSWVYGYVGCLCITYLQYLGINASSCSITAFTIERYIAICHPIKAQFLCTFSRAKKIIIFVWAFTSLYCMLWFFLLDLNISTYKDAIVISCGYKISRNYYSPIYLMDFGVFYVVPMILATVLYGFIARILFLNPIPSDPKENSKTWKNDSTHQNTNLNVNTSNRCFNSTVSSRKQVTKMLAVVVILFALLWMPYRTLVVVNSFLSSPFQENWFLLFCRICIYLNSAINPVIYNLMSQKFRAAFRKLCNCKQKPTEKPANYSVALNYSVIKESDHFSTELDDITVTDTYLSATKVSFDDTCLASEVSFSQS

| Compound | Potency [1] | outcome [2] | Potency [3] | outcome [4] | Potency [5] | Potency [6] | Potency [7] | outcome [8] | Potency [9] | Potency [10] |
| --- | --- | --- | --- | --- | --- | --- | --- | --- | --- | --- |
| Cc1ccc2oc(=O)ccc2c1 | inactive | inactive | inactive | inactive | inactive | inactive | inactive | inactive | inactive | 31.5 µM (active) and inactive |
| Cc1occc(=O)c1O | inactive | inactive | inactive | inactive | inactive | inactive | inactive | inactive | inactive | inactive |
| Fc1ccc(Br)cc1 | inactive | inactive | inactive | inactive | inactive | inactive | inactive | inactive | inactive | inactive |
| COc1ccc(NC(C)=O)cc1N | inactive | inactive | inactive | inactive | inactive | inactive | inactive | inactive | inactive |  |
| O=S1(=O)CC=CC1 | inactive | inactive | inactive | inactive | 39.8 µM (active) and inactive | 59 µM (active) and inactive | 29.6 µM (active) and inactive | inactive | inactive | 52.6 µM (active) and inactive |
| C=C(C)C(=O)O[C@H]1C[C@@H]2CC[C@@]1(C)C2(C)C | inactive | inactive | inactive | inactive | inactive | inactive | inactive | inactive | inactive | inactive |
| CN(C)CCC(c1ccc(Cl)cc1)c1ccccn1 (centres undefined) | inactive | inactive | inactive | inactive | 44.7 µM (active) | inactive | inactive | inactive | inactive |  |
| Cc1ccc(S(N)(=O)=O)cc1 | inactive | inactive | inactive | inactive | inactive | inactive | inactive | inactive | inactive | inactive |
| CN(C)CCCN | inactive | inactive | inactive | inactive | inactive | inactive | inactive | inactive | inactive | inactive |
| CC1=CCC2CC1C2(C)C (centres undefined) | inactive | inactive | inactive | inactive | inactive | inactive | inactive | inactive | inactive | inactive |
| C=C(C)C(=O)OCCOCCOCCOC(=O)C(=C)C | inactive | inactive | inactive | inactive | inactive | inactive | inactive | inactive | inactive | inactive |
| CN(C)CCC(c1ccccc1)c1ccccn1 (centres undefined) | inactive | inactive | inactive | inactive | inactive | inactive | inactive | inactive | inactive |  |
| CC1=CC(=O)NS(=O)(=O)O1 | inactive | inactive | inactive | inactive | inactive | inactive | inactive | inactive | inactive |  |
| CCCCCCCCCCCCS | inactive | inactive | inactive | inactive | inactive | inactive | inactive | inactive | inactive | inactive |
| OCc1cccnc1 | inactive | inactive | inactive | inactive | inactive | inactive | inactive | inactive | inactive |  |
| CCCCCC/C(C=O)=C\c1ccccc1 | inactive | inactive | inactive | inactive | inactive | inactive | inactive | inactive | inactive | inactive |
| COS(C)(=O)=O | inactive | inactive | inactive | inactive | inactive | inactive | inactive | inactive | inactive | inactive |
| Nc1cc([N+](=O)[O-])ccc1O | inactive | inactive | inactive | inactive | 39.8 µM (active) and 54.2 µM (active) | inactive | 54.5 µM (active) and 60.8 µM (active) | inactive | 48.6 µM (active) and 68.2 µM (active) | inactive |
| COc1cc(Cc2cnc(N)nc2N)cc(OC)c1OC | inactive | inactive | inactive | inactive | inactive | inactive | inactive | inactive | inactive |  |
| Cc1cc(C)c(C)cc1C | inactive | inactive | inactive | inactive | inactive | inactive | inactive | inactive | inactive | inactive |
| CCCCCCCCCCCCc1ccccc1 | inactive | inactive | inactive | inactive | inactive | inactive | inactive | inactive | inactive | inactive |
| CSCCC=O | inactive | inactive | inactive | inactive | inactive | inactive | inactive | inactive | inactive | inactive |
| CCCCC(CC)COC(=O)CS (centres undefined) | inactive | inactive | inactive | inactive | inactive | inactive | inactive | inactive | inactive | inactive |
